# Bioassay records as filed in PubChem.
# JMJD2A Tudor inh: qHTS Assay for Inhibitors of JMJD2A-Tudor Domain; Lysine-specific demethylase 4A (Homo sapiens), O75164; AlphaScreen JMJD2A-Tudor / H3K4me3 peptide binding; Potency, µM (highest dose often 114 µM), for the others: top-dose activity change, negative = inhibition, usual class: inhibitors; actives 4.4% (n = 390,000); AID 504339, 2011; also: potency is read from the fitted curve at half-maximal effect; % is scaled to controls: 0 for no effect and ±100 for the full control effect; nearly all actives have a fitted effect of over 50% in size
# PI5P4Ka inh: qHTS for Inhibitors of phosphatidylinositol 5-phosphate 4-kinase (PI5P4K); Phosphatidylinositol 5-phosphate 4-kinase type-2 alpha (Homo sapiens), P48426; PI5P4Kalpha enzyme, ADP-Glo luminescence, 60 min; hits give low values; max response, %; actives 1.2% (n = 330,000); active = max response of -50% or lower; inconclusive = between -30% and -50%; inactive = -30% or higher; also: value at the top dose of about 77 µM; % is scaled to controls: 0 for no effect and ±100 for the full control effect
#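 Luminescence from ADP-Glo served as readout of PI5P4Kalpha activity in a qHTS format. Reaction: enzyme, substrate, compound, ATP at 5 microM final, 60 min at RT.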
# G9a inh: qHTS Assay for Inhibitors of Histone Lysine Methyltransferase G9a; Histone-lysine N-methyltransferase EHMT2 (Homo sapiens), Q96KQ7; G9a H3K9 monomethylation, AlphaScreen, 2 h; Potency, µM (top dose mostly 102 µM), without a hit: at the highest dose activity, negative = inhibition, most hits filed as inhibitors; actives 8.8% (n = 350,000); AID 504332, 2011; also: potency is read from the fitted curve at half-maximal effect; % is scaled to controls: 0 for no effect and ±100 for the full control effect; nearly all actives have a fitted effect of over 75% in size
# Target sequence (Q96KQ7 913-1193 limits assumed): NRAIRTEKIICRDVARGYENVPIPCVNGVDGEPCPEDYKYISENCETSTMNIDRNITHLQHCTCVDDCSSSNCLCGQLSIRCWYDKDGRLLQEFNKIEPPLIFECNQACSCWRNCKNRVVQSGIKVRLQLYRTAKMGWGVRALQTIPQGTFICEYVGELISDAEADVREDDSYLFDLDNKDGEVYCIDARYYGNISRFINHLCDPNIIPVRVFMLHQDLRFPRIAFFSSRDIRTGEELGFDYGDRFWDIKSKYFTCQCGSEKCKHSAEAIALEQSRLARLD
#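 Quantitative HTS format: methyltransferase activity on a biotin-tagged H3K9 peptide is measured by AlphaScreen, using a rabbit anti-monomethyl-H3K9 antibody with streptavidin donor and anti-IgG acceptor beads. Final levels are 20 nM enzyme, 500 nM peptide, 20 uM SAM; 2 h RT.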
# HP1b binding inh: HTS for Inhibitors of HP1-beta Chromodomain Interactions with Methylated Histone Tails. Chromobox protein homolog 1 (Homo sapiens), P83916. AlphaScreen HP1-beta / biotin-H3K9me3 peptide binding. Potency, µM (doses to about 114 µM), for the others: at the top dose activity change, negative = inhibition, hits mostly inhibitors. actives 0.56% (n = 390,000); also: potency is read from the fitted curve at half-maximal effect; nearly all actives have a fitted effect of over 70% in size
# Target sequence (P83916 whole entry, looked up): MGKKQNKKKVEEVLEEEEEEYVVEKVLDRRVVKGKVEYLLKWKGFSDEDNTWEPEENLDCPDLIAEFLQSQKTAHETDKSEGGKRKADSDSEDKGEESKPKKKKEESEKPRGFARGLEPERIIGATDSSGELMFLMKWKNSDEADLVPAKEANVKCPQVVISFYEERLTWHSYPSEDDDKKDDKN
#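 Compound inhibition of the preformed complex between 50 nM HP1-beta and 50 nM biotinylated H3K9me3 peptide was read by AlphaScreen. Buffer was PBS pH 7.4 with 0.01% Tween-20. Incubations ran 30 min at room temperature, with 10 ug/mL donor/acceptor beads.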
# BAZ2B block: qHTS Assay for Inhibitors of BAZ2B | AID 504333, 2011 | Bromodomain adjacent to zinc finger domain protein 2B (Homo sapiens), Q9UIF8 | AlphaScreen BAZ2B-H3K14Ac peptide displacement | actives 4.4% (n = 360,000) | Potency, µM (highest dose often 114 µM), without a hit: top-dose activity change, negative = inhibition, usual class: inhibitors; also: potency is read from the fitted curve at half-maximal effect; % is scaled to controls: 0 for no effect and ±100 for the full control effect; nearly all actives have a fitted effect of over 60% in size
#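 In this displacement format the biotinylated H3(5-23) peptide acetylated at Lys14 serves as ligand at 50 nM, with BAZ2B at 50 nM in PBS pH 7.4 containing 0.01% Tween-20. Donor and acceptor beads are 10 ug/mL final.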
# PLK1 PBD inh: qHTS for Inhibitors of PLK1-PDB (polo-like kinase 1 - polo-box domain): Primary Screen; actives 2.8% (n = 360,000); Serine/threonine-protein kinase PLK1 (Homo sapiens), P53350; Plk1 PBD binding of FITC phosphopeptide, fluorescence polarization; Potency, µM, inactives show max response, negative = inhibition, most hits filed as inhibitors; also: potency is read from the fitted curve at half-maximal effect; series mostly up to about 57 µM; % is scaled to controls: 0 for no effect and ±100 for the full control effect; nearly all actives have a fitted effect of over 65% in size
# * marks the source's active call; other numbers are inactive results; u = inconclusive; x = no result shown; [ ] = remark or other dose. A selection: hits, their analogues and other compounds. The true share with any hit is near 12%. Unless noted, calls follow the shape of the dose curve; as a rule, active = well fitted curve in the direction sought with a large enough effect; inconclusive = small, poorly fitted or top-dose-only effect, or another doubt; inactive = no such curve, though single readings can be large; an effect the other way counts as inactive or inconclusive.
SMILES,JMJD2A Tudor inh,PI5P4Ka inh,G9a inh,HP1b binding inh,BAZ2B block,PLK1 PBD inh
CCCCC1CC2=C(C(=O)OC(C)(C)O2)C(c2ccc(Cl)cc2)O1 (stereo not drawn),x,9,x,x,x,-3%
CC(C)Cn1c(N)c(C(=O)COC(=O)c2cc(-c3ccccc3)nc3ccccc23)c(=O)n(C)c1=O,-7%,2,u,31%,-9%,4%
O=C(NC1CCCCC1)n1c(=O)oc2ccc(Cl)cc21,-17%,x,7%[59 µM],29%,-2%,6µM*
CCC(=O)Nc1ccc(C(=O)COC(=O)c2nc3nccc(C)n3n2)cc1,40µM*,-90*,5%[12.7 µM],u,10µM*,u
CCC(=O)Nc1sc2c(c1C(N)=O)CCC2,-24%,x,19%[59 µM],1%,8%,-10%
COc1ccc(CNc2ncc(-c3ccccc3)n2C)c2ccccc12,18µM*,3,x,u,50µM*,9%
CCN1CCN(C(c2ccc(OC)cc2)c2c(O)cc(C)n(Cc3ccco3)c2=O)CC1 (stereo not drawn),79µM*,x,u,10%[57 µM],-17%,x
Cc1ccc(CNc2ccc(N3CCOCC3)c(C(=O)O)c2)s1,-24%,x,-39%[12.7 µM],13%,-8%,-9%
CC1CCCC(C)N1C(=O)CNCc1ccc2c(c1)OCO2 (stereo not drawn),50µM*,1,50µM*,1%,u,-3%
Cc1ccc(-c2ccc(CCC(=O)O)n2-c2ccc(C(C)C)cc2)cc1,u,x,16µM*,u,40µM*,x
CCCC(=O)Nc1ccccc1NC(=O)c1ccc(OCC)c(OCC)c1,-5%,6,0%,0%,-12%,-10%
COc1ccc(C(O)c2nccc3cc(OC)c(OC)cc23)cc1OC (stereo not drawn),u,-17,3.5µM*,8%,56µM*,-7%
COCc1[nH]nc2c1C(c1ccsc1)C(C#N)=C(N)O2 (stereo not drawn),-16%[57.1 µM],u,-66%,1%,12%,27µM*
CCN(CC)C(=O)C1=C(C)N(Cc2ccc(OC)cc2)C(=O)C(CC(=O)NCCN2CCOCC2)C1 (stereo not drawn),x,-10,x,x,x,-11%
COc1cc(/C=C2\SC(=Nc3ccccc3)N(Cc3ccco3)C2=O)ccc1OC(C)C(=O)O (stereo not drawn),u,-18,u,-25%,u,u
O=C(CSc1nc2ccc(Cl)cc2[nH]1)NC1CCCC1,-17%,-6,25µM*,20%,u,-22%
CCCOc1ccc(C2C(C(=O)c3ccco3)=C(O)C(=O)N2CCCn2ccnc2)cc1OC (stereo not drawn),x,3,x,x,x,1%
CC(=O)n1c2ccccc2c2nc(NC(C)C)sc21,50µM*,-14,u,u,50µM*,27µM*
COC(=O)[C@]12CCCCC=C1N(CCC1=CCCCC1)C(=O)[C@H](CC(=O)N1CCCC1)C2,x,8,x,x,x,-3%
Cc1ccc(NCC(=O)N=Nc2c(O)n(C)c3ccccc23)cc1,-25%,-1,x,4%,18µM*,-14%
CCCc1ccc(S(=O)(=O)N2CCN(Cc3ccco3)CC2)cc1,-23%,-2,x,10%,-5%,-9%
CS(=O)(=O)N1CCN(c2ccc(NC(=S)NC(=O)c3cccs3)cc2)CC1,-16%,2,x,21%,5%,-10%
Cc1ccc(-n2cc(C(=O)Oc3ccc(F)cc3)c3ccccc3c2=O)cc1,-18%,x,-5%[59 µM],20%[57 µM],2%,x
CCOc1ccc(CCNS(=O)(=O)c2cnc[nH]2)cc1OCC,-14%[11.4 µM],2,-47%[12.7 µM],-4%,4%,27µM*
CCOCC(=O)Nc1nnc(C)s1,-2%,x,45µM*,18%,11%,-25%
SMILES,JMJD2A Tudor inh,PI5P4Ka inh,G9a inh,HP1b binding inh,BAZ2B block,PLK1 PBD inh
Cc1ccccc1N1CCN(Cc2cc3c(cc2[N+](=O)[O-])OCO3)CC1,-26%,5,x,8%,u,1%
O=C1c2ccccc2C(=O)N1c1ccc2ccccc2n1,-12%,x,x,x,x,x
CC(C)c1ccc(S(=O)(=O)N2CCN(CC(=O)c3ccc(O)c(O)c3)CC2)cc1,x,x,8.9µM*,x,40µM*,x
Fc1cccc(NCc2cn3ccccc3n2)c1,-15%,x,-25%[12.7 µM],26%,u,-20%
O=C1/C(=N\S(=O)(=O)c2cccs2)C([n+]2ccccc2)=C([O-])c2ccccc21,-3%,0,1%[59 µM],28%,u,u
CC1=N/C(=C/c2ccco2)C(=O)O1,u,-4,28µM*,-1%,x,-23%
OCCN(C=NC1=NN(c2cccc(C(F)(F)F)c2)CC1)CCO,u,0,x,-9%,-8%,-11%
O=C1/C(=C/c2cccnc2)SC(=S)N1Cc1ccco1,u,-2,x,-17%,x,-17%
O=C(NC1CCCCC1)C1(S(=O)(=O)c2ccc(Cl)cc2)CC1,1%,-1,6%,8%,2%,-11%
COc1ccc(C)cc1-n1cnnn1,-18%,0,x,8%,4%,5%
CCOC(=O)Cn1c(=O)n(-c2cccc(Cl)c2)c2nc(-c3ccccc3Cl)nc(C(N)=O)c21,-34%,x,2%[59 µM],17%[57 µM],-17%,x
Cc1[nH]n(-c2ccccc2)c(=O)c1N=Nc1nccs1,u,x,14µM*,-25%,32µM*,-14%
C[N+]1(CC2COC3(CCCCC3)O2)CCCC1 (stereo not drawn),u,-2,14µM*,-3%,1%,-13%
COc1cccc(CNC(=O)Cn2cc3c(n2)-c2c(oc(C(=O)N4CCCC4)c2C)CC3)c1OC,-16%,x,-33%[59 µM],19%,-24%,x
CCOc1ccccc1NC(=O)C(Cc1ccccc1)NS(=O)(=O)c1ccc2c(c1)oc(=O)n2C (stereo not drawn),-12%,x,2%[59 µM],16%,-4%,x
C/C(O)=C(\N=Nc1cc(C)ccc1O)C(N)=O,-27%[11.4 µM],-6,u,u,u,30µM*
O=C(O)c1ccc(N2C(=O)c3cccc4cccc(c34)C2=O)cc1,-12%,-9,x,34%,21%,-17%
Cc1ccc(C2C(C(=O)c3sc(C)nc3C)=C(O)C(=O)N2CCN2CCOCC2)o1 (stereo not drawn),u,-6,35µM*,4%,-33%,-3%
COc1ccc(C(=O)NNC(=O)Cc2ccc([N+](=O)[O-])cc2)cc1,-12%,-11,0%[59 µM],17%,-3%,-6%
